Some test systems named below: HCT-15 colon; HT29 colon; SNB-75 CNS; SNB-19 CNS; PC-3 prostate; SK-MEL-5 melanoma; UACC-62 melanoma; LOX IMVI melanoma; SK-MEL-28 melanoma; SK-MEL-2 melanoma; SN12C renal; UO-31 renal; TK-10 renal; ACHN renal; CAKI-1 renal; A498 renal; MOLT-4 leukemia; CCRF-CEM leukemia; EKVX NSCLC; U251 CNS.
What all share (test): NCI-60 one-dose screen, 48 h (100 = growth as untreated, 0 = no growth, -100 = all killed)
Settings in all cases: 10 µM unless noted

About 83,000 compounds went through this panel and 20% of them were active in at least one assay; those are over-represented in the sample as a whole.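 96-well plates, one dose, 48 hours. Percent growth reported; active if below 10.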 Unmarked numbers belong to inactive results. Activity calls are given as the source filed them.

As to `CCCCCc1c(C)[nH]c(/C=C2\N=C(c3ccc[nH]3)C=C2Oc2ccc(Cl)cc2)c1C`, the growth is -26.6% [100 µM] (active) in the assay with HCT-15 colon; 0.582% [100 µM] (active) in the assay with HT29 colon; -40% [100 µM] (active) in the assay with SNB-75 CNS; -32.9% [100 µM] (active) with SNB-19 CNS; 5.67% [100 µM] (active) in the assay with PC-3 prostate; -90% [100 µM] (active) in the assay with SK-MEL-5 melanoma. Further, the growth was -83.2% [100 µM] (active) in the assay on UACC-62 melanoma; -69.2% [100 µM] (active) in the assay with LOX IMVI melanoma; -52.4% [100 µM] (active) with SK-MEL-28 melanoma; -73.1% [100 µM] (active) in the assay with SK-MEL-2 melanoma; -7.03% [100 µM] (active) in the assay on SN12C renal; -53% [100 µM] (active) in the assay on UO-31 renal. In addition, the growth is -6.56% [100 µM] (active) with TK-10 renal; -48% [100 µM] (active) with ACHN renal; -22.7% [100 µM] (active) in the assay with CAKI-1 renal; -49% [100 µM] (active) in the assay with A498 renal; -23.6% [100 µM] (active) with MOLT-4 leukemia.

On to `N#Cc1ncc(-c2ccc(C(F)(F)F)cc2)c(NC2CCCCCC2)n1`, for which the growth in the assay on HCT-15 colon is 57.1%; in the assay with HT29 colon it was 19.1%; in the assay on SNB-75 CNS, 49.7%; in the assay with SNB-19 CNS, 35.2%; in the assay with PC-3 prostate, 4.57% (active); in the assay with SK-MEL-5 melanoma, -6.45% (active). Also, the growth was 13.2% with UACC-62 melanoma; 32.5% in the assay on LOX IMVI melanoma; 36.5% with SK-MEL-28 melanoma; 7.62% (active) with SK-MEL-2 melanoma; 19.6% in the assay on SN12C renal; 5.41% (active) in the assay on UO-31 renal. The growth with TK-10 renal is 58.1%; in the assay on ACHN renal, -1.84% (active); in the assay on CAKI-1 renal, 56.8%; in the assay on A498 renal it was 77.6%; in the assay on CCRF-CEM leukemia, 24.8%; with MOLT-4 leukemia, 66.8%.

Regarding `COC(=O)N/N=C/c1coc2ccc(Cl)cc2c1=O`, the growth was 97% in the assay on HCT-15 colon; 95.4% with HT29 colon; 80.5% in the assay with SNB-75 CNS; 98.4% in the assay on SNB-19 CNS; 74% in the assay on PC-3 prostate; 106% in the assay with SK-MEL-5 melanoma. The growth in the assay on UACC-62 melanoma is 93.9%; in the assay on LOX IMVI melanoma it was 86.7%; in the assay on SK-MEL-28 melanoma it was 100%; in the assay on SK-MEL-2 melanoma, 68.5%; in the assay with EKVX NSCLC it was 85.4%; in the assay with UO-31 renal it was 84.1%. Besides, the growth in the assay with ACHN renal is 91.6%; in the assay with CAKI-1 renal it was 81.8%; with A498 renal, 111%; in the assay with CCRF-CEM leukemia, 90.7%; with MOLT-4 leukemia, 84.2%.

With `CC(C)=CCNc1ncnc2c1ncn2C1OC(COP(=O)(O)O)C(O)C1O` (configuration not stated), the growth in the assay on HCT-15 colon was 31.6%; in the assay with HT29 colon, 31.6%; with SNB-75 CNS, 65.2%; with SNB-19 CNS, 89.5%; in the assay with PC-3 prostate, 12%; with SK-MEL-5 melanoma it was 81.1%. Also, the growth in the assay on UACC-62 melanoma was 69.6%; in the assay on LOX IMVI melanoma, -61.3% (active); with SK-MEL-28 melanoma, 85.7%; with SK-MEL-2 melanoma it was 69.4%; with SN12C renal it was 32.4%; with UO-31 renal, 39.6%. Besides, the growth is 28.2% in the assay on ACHN renal; 16.3% in the assay on CAKI-1 renal; -7.75% (active) with A498 renal; 11.4% with CCRF-CEM leukemia; 6.19% (active) with MOLT-4 leukemia.

For the molecule `CC(=O)Nc1ccc(C(=O)COc2cccc(/C=C3\CCc4ccccc4C3=O)c2)cc1`, the growth was 89% with HCT-15 colon; 101% with HT29 colon; 78.7% with SNB-75 CNS; 94.1% with SNB-19 CNS; 76.1% in the assay with PC-3 prostate; 64.4% with SK-MEL-5 melanoma. The growth with UACC-62 melanoma is 83.6%; with LOX IMVI melanoma, 71.5%; in the assay on SK-MEL-2 melanoma it was 51.2%; with EKVX NSCLC, 80.3%; in the assay with SN12C renal, 99.5%; with UO-31 renal it was 5.8% (active). The growth was 103% in the assay on TK-10 renal; 92.1% in the assay on ACHN renal; 254% in the assay with CAKI-1 renal; 92.7% in the assay on A498 renal; 11.6% in the assay on CCRF-CEM leukemia; 38% in the assay with MOLT-4 leukemia.

Regarding `NS(=O)(=O)N(c1cc(C(F)(F)F)cc(C(F)(F)F)c1)C1CCN(Cc2ccc(C(F)(F)F)cc2)CC1`, the growth is 45.7% with HCT-15 colon; 5.92% (active) in the assay on HT29 colon; -4.94% (active) with SNB-75 CNS; 33% in the assay with U251 CNS; 26% in the assay on PC-3 prostate; 38.2% in the assay on SK-MEL-5 melanoma. For the same molecule, the growth in the assay with UACC-62 melanoma is 24.3%; in the assay with LOX IMVI melanoma, 23.5%; in the assay with SK-MEL-28 melanoma, 55.4%; in the assay on SK-MEL-2 melanoma, 28%; in the assay on EKVX NSCLC, 16.2%; in the assay with SN12C renal, 55.1%. In addition, the growth was 64.6% with UO-31 renal; 67% in the assay with TK-10 renal; 69.5% in the assay with ACHN renal; 66.2% in the assay on CAKI-1 renal; 28.2% in the assay on A498 renal; 23.6% in the assay with CCRF-CEM leukemia. For the same molecule, the growth in the assay on MOLT-4 leukemia was 20.3%.

On to `N#Cc1c(-c2ccccc2)cc(-c2ccccc2)n(CCCCC(=O)O)c1=O`, for which the growth with HCT-15 colon is 71.3%; with HT29 colon, 99.8%; in the assay with SNB-19 CNS it was 96.1%; in the assay with U251 CNS it was 93.3%; in the assay on PC-3 prostate, 93.1%; with SK-MEL-5 melanoma, 93.7%. In addition, the growth in the assay with UACC-62 melanoma is 80.6%; with LOX IMVI melanoma it was 88.2%; in the assay on SK-MEL-28 melanoma, 89.5%; in the assay with SK-MEL-2 melanoma, 96.6%; with EKVX NSCLC, 89.4%; with SN12C renal it was 96.8%. Besides, the growth is 86% in the assay with UO-31 renal; 99.9% in the assay with TK-10 renal; 100% with ACHN renal; 86.8% in the assay on CAKI-1 renal; 87.7% in the assay on CCRF-CEM leukemia; 107% in the assay on MOLT-4 leukemia.

Regarding `Clc1ccc2[nH]cc(-c3cncn3CCc3ccccc3)c2c1`, the growth in the assay with HCT-15 colon was 51%; with HT29 colon, 57.3%; in the assay with SNB-19 CNS, 71.1%; in the assay with U251 CNS it was 57.9%; with PC-3 prostate it was 46.7%; in the assay with SK-MEL-5 melanoma, 10.8%. Further, the growth was 57.4% in the assay on UACC-62 melanoma; 70% in the assay with LOX IMVI melanoma; 69.8% with SK-MEL-28 melanoma; 52.5% in the assay with SK-MEL-2 melanoma; 34.4% with EKVX NSCLC; 57.2% with SN12C renal. Also, the growth in the assay on UO-31 renal was 42.2%; in the assay with TK-10 renal, 42.8%; in the assay on ACHN renal, 66%; with CAKI-1 renal, 39%; in the assay on CCRF-CEM leukemia, 54.1%; with MOLT-4 leukemia it was 51%.
